Reference: PubChem BioAssay AID1159580 (chemical genetic matrix, 2015)
The campaign covered roughly 5,500 compounds. About 2,000 (36%) were called active. Another 18% or so got no clear call; they are omitted. Rule as the data show it: active = normalized growth mostly below about 0.91 (no sharp cut-off); inconclusive = no clear call, values can overlap the other calls; inactive = mostly above about 0.92. The list shows a part of the results.

Assay: chemical genetic growth profiling, strain panel (AID 1159580);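 also: tested at 20 µM; growth read once vehicle control cultures reached saturation at 30 °C; 1 = growth at the plate median or of vehicle wells; lower values mean less growth of the strain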
Conditions: S. cerevisiae deletion strains, growth OD

Measured: normalized growth

N#C/C(=C\C=C\c1ccccc1)c1nc2ccccc2[nH]1
active: locus YHR030C, strain SLT2, hits give low values 0.673 | locus YLR113W, strain HOG1, hits give low values 0.658 | locus YPL256C, strain CLN2, hits give low values 0.767
inactive: locus YAR019C, strain CDC15, hits give low values 0.958 | locus YBL105C, strain PKC1, hits give low values 0.969 | locus YBR135W, strain CKS1, hits give low values 0.944 | locus YBR136W, strain MEC1, hits give low values 0.962 | locus YBR160W, strain CDC28, hits give low values 0.962 | locus YDL017W, strain CDC7, hits give low values 0.961 | locus YDL028C, strain MPS1, hits give low values 0.962 | locus YDL101C, strain DUN1, hits give low values 0.973 | locus YDL108W, strain KIN28, hits give low values 0.968 | locus YDL132W, strain cdc53, hits give low values 0.964 | locus YDL214C, strain PRR2, hits give low values 0.864 | locus YDR052C, strain DBF4, hits give low values 0.966 | locus YDR054C, strain cdc34, hits give low values 0.955 | locus YDR226W, strain ADK1, hits give low values 0.962 | locus YDR477W, strain SNF1, hits give low values 0.823 | locus YER123W, strain YCK3, hits give low values 0.878 | locus YER133W, strain GLC7, hits give low values 0.834 | locus YFL009W, strain cdc4, hits give low values 0.964 | locus YFL029C, strain CAK1, hits give low values 0.958 | locus YFR003C, strain YPI1, hits give low values 0.976 | locus YFR019W, strain FAB1, hits give low values 0.966 | locus YFR028C, strain CDC14, hits give low values 0.956 | locus YGR040W, strain KSS1, hits give low values 0.83 | locus YGR052W, strain FMP48, hits give low values 0.916 | locus YGR092W, strain DBF2, hits give low values 0.829 | locus YHR079C, strain IRE1, hits give low values 0.848 | locus YHR082C, strain KSP1, hits give low values 0.819 | locus YHR205W, strain SCH9, hits give low values 0.818 | locus YIL147C, strain SLN1, hits give low values 0.967 | locus YJL095W, strain BCK1, hits give low values 0.729 | locus YJL128C, strain PBS2, hits give low values 0.957 | locus YJL157C, strain FAR1, hits give low values 0.886 | locus YJR016C, strain ILV3, hits give low values 0.958 | locus YJR066W, strain TOR1 (second series), hits give low values 0.871 | locus YJR066W, strain TOR1, hits give low values 0.791 | locus YKL048C, strain ELM1, hits give low values 0.904 | locus YKL067W, strain YNK1, hits give low values 0.898 | locus YKL101W, strain HSL1, hits give low values 0.882 | locus YKL193C, strain SDS22, hits give low values 0.95 | locus YKL203C, strain TOR2, hits give low values 0.878 | locus YLR133W, strain CKI1, hits give low values 0.891 | locus YLR403W, strain SFP1, hits give low values 0.86 | locus YML070W, strain DAK1, hits give low values 0.864 | locus YMR001C, strain CDC5, hits give low values 0.956 | locus YMR205C, strain PFK2 (second series), hits give low values 0.901 | locus YMR277W, strain FCP1, hits give low values 0.955 | locus YNL006W, strain LST8, hits give low values 0.96 | locus YNL020C, strain ARK1, hits give low values 0.896 | locus YNL161W, strain CBK1, hits give low values 0.956 | locus YNL183C, strain NPR1, hits give low values 0.793 | locus YNL207W, strain RIO2, hits give low values 0.946 | locus YNL222W, strain SSU72, hits give low values 0.957 | locus YNL307C, strain MCK1 (second series), hits give low values 0.866 | locus YOL078W, strain AVO1, hits give low values 0.954 | locus YOL136C, strain PFK27, hits give low values 0.885 | locus YOR061W, strain CKA2, hits give low values 0.908 | locus YOR119C, strain RIO1, hits give low values 0.875 | locus YOR231W, strain MKK1, hits give low values 0.828 | locus YOR329C, strain SCD5, hits give low values 0.976 | locus YPL031C, strain PHO85, hits give low values 0.824 | locus YPL153C, strain RAD53, hits give low values 0.855 | locus YPL204W, strain HRR25, hits give low values 0.827 | locus YPL209C, strain IPL1, hits give low values 0.963 | locus YPR025C, strain CCL1, hits give low values 0.952 | locus YPR106W, strain ISR1, hits give low values 0.965 | locus YPR111W, strain DBF20, hits give low values 0.944 | strain NNK1, hits give low values 0.942 | strain TSCII, hits give low values 0.952
